In PubChem BioAssay AID588342 (National Center for Advancing Translational Sciences (NCATS), 2011):
Out of some 360,000 compounds screened, about 25,000 (6.9%) were called active. Not shown: some 9% with an inconclusive outcome. Calls come from the whole dose curve; as a rule, active = well fitted inhibition curve with a large enough effect; inconclusive = small, poorly fitted or top-dose-only effect; inactive = flat fitted curve, though single readings scatter. The list comes from a sample in which actives are over-represented; it also holds similar structures and randomly drawn compounds. A call without a number means that no potency is given here.

The molecules below were run against Luciferin 4-monooxygenase (Photinus pyralis) (UniProt P08659) (assay: qHTS profiling assay for firefly luciferase inhibitor/activator using purifed enzyme and Km concentrations of substrates (counterscreen for miR-21 project)). Settings: purified FLuc, luminescence inhibition; series mostly up to 57.5 µM.
Sequence of Luciferin 4-monooxygenase (Photinus pyralis) (P08659 whole entry, looked up): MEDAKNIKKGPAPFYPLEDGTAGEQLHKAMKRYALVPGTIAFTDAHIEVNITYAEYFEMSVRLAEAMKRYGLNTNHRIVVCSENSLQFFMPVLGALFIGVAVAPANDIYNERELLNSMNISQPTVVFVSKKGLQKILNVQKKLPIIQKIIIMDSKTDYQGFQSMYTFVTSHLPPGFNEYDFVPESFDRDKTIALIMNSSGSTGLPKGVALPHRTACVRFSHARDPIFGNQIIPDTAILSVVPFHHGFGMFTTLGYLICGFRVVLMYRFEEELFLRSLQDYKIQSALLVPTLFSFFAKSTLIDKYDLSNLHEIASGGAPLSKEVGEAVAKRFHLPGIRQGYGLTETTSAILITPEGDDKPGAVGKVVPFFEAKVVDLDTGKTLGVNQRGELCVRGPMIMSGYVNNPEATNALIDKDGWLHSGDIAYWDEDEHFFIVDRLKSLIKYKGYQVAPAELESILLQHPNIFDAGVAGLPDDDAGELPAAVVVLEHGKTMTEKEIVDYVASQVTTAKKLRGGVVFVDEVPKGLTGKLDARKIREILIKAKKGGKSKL
Method in brief: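 Purified P. pyralis luciferase, 10 nM final, with Km-level 10 uM D-luciferin and 10 uM ATP in 50 mM Tris acetate pH 7.5, 10 mM Mg acetate, 0.01% Tween-20, 0.05% BSA; 6-point qHTS titration about 60 µM downward; luminescence read.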
Note: nearly all actives have a fitted effect of over 55% in size.
Potency is the fitted concentration of half-maximal effect.

| SMILES | Potency |
| --- | --- |
| CCCc1cc(C(=O)Nc2ccc(Cl)cn2)cs1 | 0.478 µM (active) |
| COc1ccc(N2C(=O)NC(NS(=O)(=O)c3ccc(Cl)cc3)(C(F)(F)F)C2=O)cc1 (configuration not stated) | inactive |
| Cc1ccc(NC(=O)CSc2nc3c([nH]c4ccccc43)c(=O)n2-c2ccccc2)cc1Cl | inactive |
| COc1ccc(C2=NS(=O)(=O)N(C)C(C(=O)N(C)Cc3ccccc3)=C2)cc1 | inactive |
| CCCn1c(C2CCCN2c2nc(-c3ccc(OC)cc3)cs2)nc2ccccc21 (configuration not stated) | inactive |
| O=C(c1cc(COc2c(F)cccc2F)on1)N1CCSCC1 | 19 µM (active) |
| CCc1ccc2nc3sc(C(=O)Nc4nnc(CC)s4)c(N)c3cc2c1 | 2.39 µM (active) |
| Cc1c(CCNC(=O)c2ccc(C(F)(F)F)cc2)sc2nc(-c3ccc(F)cc3)nn12 | inactive |
| O=C(O)CCn1c(O)c(C=C2N=c3ccccc3=N2)sc1=S | 1.07 µM (active) |
| CC1CC(C)CN(C/C=C/c2ccccc2[N+](=O)[O-])C1 (configuration not stated) | inactive |
| COc1cc(NC(=O)c2noc3c2CSc2ccccc2-3)cc(OC)c1OC | inactive |
| Cc1cc(-c2n[nH]c(=S)n2/N=C/C(Br)=C/c2ccccc2)n[nH]1 | inactive |
| CCN(CC)c1ccc(C(=O)Nn2c(C)nc3ccccc3c2=O)cc1 | inactive |
| Cc1ccc(CNS(=O)(=O)c2ccc(-c3cc(C(F)(F)F)on3)s2)cc1 | inactive |
| CCNC(=S)NNC(=O)c1ccc2ncccc2c1 | inactive |
| CC(Sc1nc(-c2ccccc2)cc(C(F)(F)F)n1)C(=O)Nc1ccc2c(c1)OCO2 (configuration not stated) | inactive |
| COc1cc2c(cc1OC)CN(C(C)C(=O)Nc1cccc(S(=O)(=O)N3CCOCC3)c1)CC2 (configuration not stated) | inactive |
| Cc1ccc(-c2csc(NC(=O)C3=COCCO3)n2)cc1C | 6.75 µM (active) |
| Nc1nonc1C(=O)NCCc1ccccc1 | inactive |
| COC(=O)CN(c1nc(C)c(Cl)c(OC)n1)S(=O)(=O)c1ccc(C)cc1 | inactive |
| O=C1Cc2cc(S(=O)(=O)Nc3cccc(F)c3)ccc2N1 | inactive |
| CCOC(=O)c1c(S(=O)(=O)N2CCC(C(=O)NCc3ccccc3OC)CC2)c(C)n(C)c1C | inactive |
| c1cc(-n2cnnn2)ccc1NC1=NCCC1 | inactive |

| SMILES | Potency |
| --- | --- |
| O=C(NCCCNC(=O)c1ccccc1Cl)c1cnccn1 | inactive |
| O=C(c1ccc2c(c1)N(Cc1ccc(Cl)cc1)C(=O)c1ccccc1S2(=O)=O)N1CCCCC1 | inactive |
| O=C(c1cc(-c2ccc(F)cc2)on1)N1CCN(c2ccc(F)cc2)CC1 | inactive |
| O=C(COc1ccccc1F)Nc1ccc(C(=O)OCc2cc(=O)n3nc(C4CC4)sc3n2)cc1 | inactive |
| C/C(=N\NC(=O)c1cccc([N+](=O)[O-])c1)c1cccnc1 | inactive |
| Cc1ccccc1C1=N/C(=C/c2cccnc2)C(=O)O1 | 8.49 µM (active) |
| Cc1cc(C)cc(NC(=O)CN2C(=O)c3ccccc3C2=O)c1 | inactive |
| O=C(c1ccco1)n1nc(-c2ccc(Cl)cc2)nc1NCc1ccccc1 | inactive |
| O=C(CCS(=O)(=O)c1ccccc1)N(Cc1cccnc1)c1nc2c(F)cccc2s1 | inactive |
| O=C(NCC(c1ccco1)S(=O)(=O)c1cccs1)c1ccc(F)cc1 (configuration not stated) | inactive |
| CCCC(=O)Nc1nc2ccc(NC(=O)c3cccnc3)cc2s1 | inactive |
| CC(NC(=O)COC(=O)c1ccc2c(c1)OCO2)c1ccccc1 (configuration not stated) | inactive |
| O=C1N(Cc2ccc3c(c2)OCO3)c2ccccc2C1(O)c1c[nH]c2ccccc12 (configuration not stated) | inactive |
| O=C(CN1C(=O)CCn2nc(-c3ccccc3)cc21)NCc1ccccc1 | inactive |
| CCc1nonc1NC(=O)c1oc2ccc(Cl)cc2c1C | inactive |
| N#Cc1c(N2CCCCC2)nc(N)c2c(N)nc(SCC(=O)O)cc12 | 8.49 µM (active) |
| O=C1CC(c2ccc(F)cc2F)c2cc3c(cc2N1)OCO3 (configuration not stated) | inactive |
| Cc1cc(C)c2oc(C(=O)Nc3ccc(S(=O)(=O)N4CCCCCC4)cc3)cc(=O)c2c1 | inactive |
| O=C(NC1CCN(S(=O)(=O)c2ccc(F)cc2)CC1)c1ccccc1 | inactive |
| COc1cc2ccccc2cc1C(=O)Nc1ccc(S(=O)(=O)Nc2cc(C)on2)cc1 | inactive |
| CCOC(=O)c1cnc(SCC(=O)Nc2cccc(OC)c2)nc1N | inactive |
| COc1ccc(CCNC(=O)c2ccccc2OCc2ccccc2)cc1 | inactive |
| Cc1cccc(NC(=O)c2ccc3nc(C(C)C)oc3c2)c1C | inactive |

| SMILES | Potency |
| --- | --- |
| Cc1nc(-c2ccccc2)sc1-c1nc(-c2ccccc2)ncc1S(=O)(=O)c1ccccc1 | inactive |
| Cc1ccccc1-n1c(SCC(=O)NCc2cccs2)nnc1-c1ccncc1 | inactive |
| Cc1cc(N(C)C)cc(C)[n+]1[O-] | inactive |
| Cc1cccc(N2CCN(C(=O)c3ccc4c(c3)CCN4S(=O)(=O)c3ccccc3)CC2)c1C | inactive |
| CCCC(=O)Nc1ccc(C(=O)N/N=C/c2ccc[nH]2)cc1 | inactive |
| COc1cccc(C(=O)Nc2ccc(NC(=O)c3ccco3)cn2)c1 | 21.3 µM (active) |
| CCOc1ccc2c(c1)cc(CN(C(=O)CC)C1CCCCC1)c1nnnn12 | inactive |
| CCOC(=O)c1ccc(-c2ccc(C(=O)Nc3cccnc3)o2)cc1 | 15.1 µM (active) |
| COc1cc(Cl)c(C)cc1NC(=O)COC(=O)c1cc(SC)ccc1Cl | inactive |
| Cc1ccc(CSc2oc(-c3cccs3)nc2S(=O)(=O)c2ccc(C)cc2)cc1 | inactive |
| CC(=O)c1ccc(NC(=O)c2nc(-c3ccc(C)cc3)n3c2CCCCC3)cc1 | inactive |
| Cc1cc(C)cc(NC(=O)CSc2oc(-c3ccccc3)nc2S(=O)(=O)c2ccc(Cl)cc2)c1 | inactive |
| CCCn1c(CCNc2nc(-c3ccc(OC)cc3)cs2)nc2ccccc21 | inactive |
| CCc1ccc(CNC(=O)c2cc3c(=O)n(CC)c4ccccc4c3s2)cc1 | inactive |
| O=C(c1ccc(Cl)s1)N(Cc1nnc(-c2ccccc2Cl)o1)C1CC1 | 19 µM (active) |
| O=C1/C(=C/c2ccc(F)cc2)SC(=S)N1NS(=O)(=O)c1ccccc1 | inactive |
| Cc1ccc(N2CCN(C(=O)CCc3c(C)nc4c(c3C)c(=O)n(C)c(=O)n4C)CC2)c(C)c1 | inactive |
| CCc1ccc(C2N3CC4([N+](=O)[O-])CN2CC([N+](=O)[O-])(C3)C4(C)C)cc1 (configuration not stated) | inactive |
| CCOc1ccc2[nH]c(C(=O)N/N=C/c3cccc(OC)c3OC)cc2c1 | 15.1 µM (active) |
| CCOC(=O)CCc1c(C)c2ccc(OCc3nn[nH]n3)c(C)c2oc1=O | 15.1 µM (active) |
| Cc1ccc2nc(C)cc(N/N=C/c3ccc(F)cc3)c2c1 | inactive |
